PNC inhibitor = blocks assembly of the perinucleolar compartment | PC3M PTB-GFP, PNC prevalence imaging, 16 h; hits give low values | activity change (PNC), negative = inhibition, % at 10 µM | 3.1% of 140,000 active | AID 2417;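 active = readout at or below -70, meaning at least 70% loss of cells showing the perinucleolar compartment, a nuclear body marking cancer cells; inconclusive = readout between -30 and a set limit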;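 note: plate controls were DMSO wells for no effect and camptothecin positive control wells for full effect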
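Read-out is percentage of cells bearing a perinucleolar compartment, from automated 20x imaging of fixed, Hoechst-stained PC3M PTB-GFP cells. Cells were seeded 4 h, then exposed 16 h to compound (23 nl of library stock) in duplicate plates.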
HttQ103 aggreg = inhibitors of mutant huntingtin aggregate formation in PC12 cells; PC12 HttQ103-GFP aggregates, Acumen cytometry, 40 h; 1.1% of 220,000 active; Potency, µM (series often up to 46.1 µM), without a hit: at the highest dose activity change, negative = inhibition, hits mostly inhibitors; AID 1688; note: potency is the fitted concentration of half-maximal effect; % is set by controls: 0 for no effect and ±100 for the full control effect; nearly all actives have a fitted effect of over 60% in size
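Aggregates are detected as GFP objects 1–25 µm with signal 6 STDEV over background in lysates of induced PC12 cells. These carry Huntingtin exon 1 with 103 glutamines fused to GFP under an ecdysone promoter; compounds titrated.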
IMPase Li inh = membrane-permeable IMPase blocker, potentiated with lithium; CHO-M1 cells, IP1 TR-FRET (IP-One), carbachol + lithium; Potency, µM (series often up to 59.4 µM), for the others: top-dose activity, negative = IMPase inhibition, actives largely listed as inhibitors; 0.35% of 210,000 active; AID 1457;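 note: IP1 builds up when IMPase is blocked and the TR-FRET signal falls; potency is the fitted concentration of half-maximal effect; plate controls were basal vehicle for no effect and high inhibitor control for full effect; nearly all actives have a fitted effect of over 50% in size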
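Test compounds were applied to CHO-M1 cells previously cultured for 16–30 h at 2000 per well. A small lithium amount accompanied them; after 30 min at 37C, IP1 was quantified by TR-FRET.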
HTT cytoprotect = protects HTT-Q103 PC12 cells, measured by ATP; Potency, µM (series often up to 56.4 µM), for the others: cytoprotection (ATP increase), actives largely listed as activators; PC12 HTT-Q103 induced, cytoprotection, ATP luminescence, 40 h; 0.14% of 230,000 active; AID 1471; note: potency is the fitted concentration of half-maximal effect; % of control where 0% means no effect; nearly all actives have a fitted effect of over 45% in size
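Compounds were screened for protection of PC12 cells against cell death after tebufenozide induction (100 nM final) of mutant Huntingtin exon 1 (Q103) fused to GFP.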
IMPase inh = membrane-permeable compound that blocks inositol monophosphatase | CHO-M1 cells, IP1 accumulation, HTRF TR-FRET ratio | 120,000 tested, under 10 active | inhibition (IP1 accumulation), % at 46.1 µM | P97697; active = well fitted curve in the direction sought with a large enough effect in the signal ratio, not every such curve was filed as active; inconclusive = small, poorly fitted or top-dose-only effect, or a change in a side signal; inactive = no such curve, though single readings can be large or run the other way; the % refers to the signal ratio;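 note: cells stimulated with carbachol in lithium chloride buffer; plate controls were DMSO basal wells for no effect and reference inhibitor wells for full effect; higher means more IMPase inhibition seen as more IP1 and lower FRET ratio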
Target sequence (P97697 whole entry, looked up): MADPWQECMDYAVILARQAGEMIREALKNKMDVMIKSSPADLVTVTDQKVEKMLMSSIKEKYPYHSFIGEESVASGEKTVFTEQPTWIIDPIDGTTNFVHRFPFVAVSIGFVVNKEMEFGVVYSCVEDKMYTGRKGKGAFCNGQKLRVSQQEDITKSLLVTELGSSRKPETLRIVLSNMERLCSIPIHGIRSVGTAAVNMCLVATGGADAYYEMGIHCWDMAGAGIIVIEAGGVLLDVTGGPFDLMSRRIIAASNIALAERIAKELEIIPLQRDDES
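Cellular IMPase inhibition is scored as a rise in cytosolic IP1, detected by competitive TR-FRET between d2-labelled IP1 and a europium anti-IP1 antibody. M1-expressing CHO cells were stimulated with carbachol for 30 min at 37C, with lithium (50 mM LiCl) present in the buffer.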
NPSR antag = blocks cAMP signaling of the human neuropeptide S receptor. Potency, µM (series often up to 38.3 µM), inactives show at the highest dose activity change, negative = inhibition, hits mostly inhibitors. Q6W5P4. 1% of 220,000 active. CHO-NPSR cells, cAMP TR-FRET, antagonist mode; note: potency is the fitted concentration of half-maximal effect; % is set by controls: 0 for no effect and ±100 for the full control effect; nearly all actives have a fitted effect of over 50% in size
Active calls of the source: *; ? = inconclusive; nt = no result given; [ ] = remark or other dose. In the library only some 3.4% were active in any assay of this set; here they are far more common. Unless noted, calls come from the whole dose curve; as a rule, active = well fitted curve in the direction sought with a large enough effect; inconclusive = small, poorly fitted or top-dose-only effect, or another doubt; inactive = no such curve, though single readings can be large; an effect the other way counts as inactive or inconclusive.

SMILES	PNC inhibitor	HttQ103 aggreg	IMPase Li inh	HTT cytoprotect	IMPase inh	NPSR antag
Cn1c(=O)c(-c2cc(F)cc(F)c2)nc2cnc(Oc3cccc(Cl)c3)nc21	nt	nt	-0.6%	8.7%	nt	nt
Cc1cc2cc(CNC(=O)COc3ccccc3)ccc2n1C	nt	5.5%[9.22 µM]	nt	19.3%[10 µM]	nt	-1.4%
CCCCC[n+]1cccc2c3ccccc3ccc21	nt	2.51µM*	4.3%	-97.2%	nt	5.9%
O=c1cc(N2CCCCC2)c(-c2ccccc2)nn1Cc1c(Cl)cccc1Cl	59.4	?	25.4%[38.3 µM]	-101.0%	10.8	10µM*
COC(=O)C1=C(C(=O)OC)[C@@H]2Nc3ccccc3[C@@]23C[C@@H](C(=O)OC)N(S(=O)(=O)c2cccs2)C3=N1	nt	nt	-4.7%	-6.4%[10 µM]	nt	nt
CCN1/C(=C/c2ccc3cc(C)ccc3[n+]2CC)Sc2ccccc21	-93.0*	0.355µM*	-19.1%	-68.4%[10 µM]	nt	10µM*
NC(=O)C[n+]1cccc2ccccc21	16.7	3.2%	-14.9%[38.3 µM]	14.3%	-9.4	-4.6%[46.1 µM]
CCSc1nnnn1-c1ccccc1	-13.8	20.4%	6.1%[38.3 µM]	4.8%[10 µM]	2.5	-25.8%[46.1 µM]
O=C(NCCN1C(=O)S/C(=C/c2ccccc2)C1=O)C1CCCN1C(=O)c1cccs1 (stereo not drawn)	-22.5	?	nt	22.2%[10 µM]	1.3	-4.4%[46.1 µM]
CCOC(=O)c1ccc(NC(=O)CSc2nnc(CNc3ccc(C)cc3)n2C)cc1	-100.0*	-0.7%	2.3%	27.2%[10 µM]	5.8	-6.9%[46.1 µM]
COc1ccc(N2C(=O)NC3CC2(C)Oc2ccccc23)cc1OC (stereo not drawn)	20.2	-4.8%	1.7%[38.3 µM]	-23.3%	-2.7	-5.0%[46.1 µM]
COC(=O)c1cc(NC(=O)c2cc(C)oc2C)cc(C(=O)OC)c1	-100.0*	3.1%	10.7%	-3.8%[10 µM]	-4.8	-20.1%[46.1 µM]
COc1ccc(Nc2ccncc2[N+](=O)[O-])cc1	nt	?	-2.6%	3.2%	nt	2.0%
COc1ccc(-n2c(SC(C)C(=O)Nc3ncc(Cl)cc3Cl)nc3ccccc32)cc1 (stereo not drawn)	-110.8*	-9.5%	21.2%	-38.2%[10 µM]	10.7	-23.4%[46.1 µM]
C=CCn1c(COc2ccccc2)nnc1SC(C)C(=O)N/N=C/c1cc(Cl)ccc1O (stereo not drawn)	4.6	10µM*	27.6%[38.3 µM]	-41.2%	9.2	-10.0%[46.1 µM]
CN1/C(=C/C(=O)c2nc(S(C)(=O)=O)ncc2Cl)C(C)(C)c2ccccc21	11.7	37.1%[9.22 µM]	21.2%[38.3 µM]	-102.9%[10 µM]	13.9	5.01µM*
COc1ccccc1OCC(=O)Nc1oc(-c2ccccc2)c(-c2ccccc2)c1C#N	31.8	7.9%	38.8%[38.3 µM]	6.5%	10.7	-10.7%[46.1 µM]
Cc1ccc(Nc2nc(C3CC3)cs2)cc1	-119.3*	17.2%	10.6%	6.2%[10 µM]	-0.9	-8.9%
O=S(=O)(NC1=NCCCCC1)c1ccc2sc(NS(=O)(=O)c3ccc4ccccc4c3)nc2c1	nt	11.1%[9.22 µM]	nt	29.6%[10 µM]	nt	2.9%
COc1ccc(/C=N/n2cc(-c3ccc(OC)cc3)nc2N)cc1	-129.2*	-0.3%	16.0%[38.3 µM]	11.9%[10 µM]	-8.1	-11.9%[46.1 µM]
CC(=O)c1oc2ccccc2c1NC(=O)CCCN1C(=O)c2ccccc2C1=O	12.8	4.3%	12.6µM*	-5.7%	7.0	-7.5%[46.1 µM]
COC(=O)[C@@]1(Cc2ccccc2)[C@H]2c3cc(C(=O)N4CCCC4)n(CCN4CNCC4=O)c3C[C@H]2CN1C(=O)c1ccccc1	nt	nt	-8.7%	18.4%	nt	nt
N#CC1=C(N)C(C#N)(C#N)C(c2ccncc2)C2CN(C(=O)OCc3ccccc3)CC=C12 (stereo not drawn)	-118.9*	12.2%	18.6%	13.1%[10 µM]	?	3.98µM*
O=C(CNc1ccc(Br)cc1)NNC1=NCCC1	-113.4*	-1.9%	1.2%	nt	nt	12.2%
Fc1ccccc1OCC1CCCN(Cc2nc(CC3CC3)no2)C1 (stereo not drawn)	nt	-7.1%[9.22 µM]	8.9%	6.5%[10 µM]	nt	18.5%

High-throughput results (PubChem)
